Measured values from PubChem BioAssay AID624202 (National Center for Advancing Translational Sciences (NCATS), 2012).
Hit rate of the full screen: of about 380,000 compounds, about 4,000 (1.1%) were called active. About 3% were inconclusive and are not listed. Calls follow the shape of the dose curve; as a rule, active = well fitted activation curve with a large enough effect; inconclusive = small, poorly fitted or top-dose-only effect; inactive = no such curve, though single readings can be large or run the other way. For the sample, actives were picked, then their nearest neighbours and some compounds at random.
Potency is read from the fitted curve at half-maximal effect.

Experiment: qHTS Assay to Identify Small Molecule Activators of BRCA1 Expression; also: nearly all actives have a fitted effect of over 80% in size
Conditions: MCF7-BRCA1-FFLuc reporter, luminescence, 48 h; series mostly up to 46.1 µM; activation: at the top concentration
In short: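 First, MCF7-BRCA1-FFLuc cells (2000/well) attach for 2 h; next, compounds are pin-added and incubated 48 h at 37 °C; finally, luciferase reagent is added and luminescence read after 15 min.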
For COc1ccccc1CCNC(=O)c1cccn1-c1nnc(N2CCCCC2)s1, the “activation” value was -17% (inactive). For CC(=O)c1ccc(NC(=O)c2cc(-c3cccs3)on2)cc1, the “activation” value was 67.3% (inactive). In the case of CCc1ccccc1NC(=O)Cn1c(=O)n(CC2CCC(C(=O)NCCc3ccccc3)CC2)c(=O)c2ccccc21 (stereo not given), the “activation” value is reported as 5.1% (inactive). In the case of CCC(=O)Nc1ccc(C(=O)Nc2cccc(OC)c2)cc1, the Potency is reported as 12.6 µM (active). In the case of CCSc1ccccc1C(=O)Nc1ccc2c(c1)OCO2, the Potency is reported as 11.2 µM (active). For CCOC(=O)c1c(NC(=O)C2CC=CCC2C(=O)O)sc(C)c1CC (stereo not given), the “activation” value was 3.34% (inactive). With COc1ccccc1CNCc1ccc(C(=O)O)s1 the “activation” value was -0.687% (inactive). For CC(C)CNC(=S)NNC(=O)c1nn(C)cc1Cl, the “activation” value was 7.17% (inactive). In the case of CC(C)C[C@H](NC(=O)NCCc1ccc(Cl)cc1)C(=O)O, the “activation” value is reported as -20.5% (inactive). For COCc1cc(C)n(CC(=O)NCC2CCCO2)c(=O)c1C#N (stereo not given), the “activation” value was -1.54% (inactive). With C/C(=N\NC(=O)c1ccc2ccccc2c1)c1cccnc1 the Potency was 10 µM (active). In the case of Cc1ccc(C)c(N2CCN(C(=O)CN3C(=O)COc4ccc(S(=O)(=O)N5CCCCCC5)cc43)CC2)c1, the “activation” value is reported as -8.26% (inactive). For C/C(=N\NC(=O)c1cccnc1)c1ccc(-n2ccnc2)cc1, the “activation” value was 14.6% (inactive). For Nc1nc(SCc2cccc(Br)c2)n[nH]1, the “activation” value was -2.4% (inactive). With COc1ccccc1C1C(C(=O)N2CCCCC2)=C(C)Nc2nc3ccccc3n21 (stereo not given) the “activation” value was 1.14% (inactive). For Cc1cc(F)ccc1NS(=O)(=O)c1ccc(-n2cccn2)cc1, the “activation” value was -23.9% (inactive). With CCOC(=O)c1ccc(NC(=O)CCn2cnnn2)cc1 the “activation” value was -5.89% (inactive). For CCc1nc2onc(C)c2c(=O)n1CC(=O)O, the “activation” value was 0.973% (inactive). For Cc1cc(C(=O)COc2ccccc2Cl)c(C)n1C1CC1, the Potency was 12.6 µM (active). In the case of Cc1nonc1C1CCCN1C(=O)c1cc(COc2cccc(C(F)(F)F)c2)on1 (stereo not given), the “activation” value is reported as -1.32% (inactive). With CCOCCc1nn2c(=O)cc(COC(=O)CNC(=O)c3ccc(C(C)(C)C)cc3)nc2s1 the “activation” value was 6.51% (inactive). For CCCCN(C)S(=O)(=O)c1ccc(C(=O)Nc2sc3c(c2C(N)=O)CC(C)(C)NC3(C)C)cc1, the “activation” value was -0.616% (inactive). In the case of CCOc1n[nH]c(-c2ccccc2)n1, the “activation” value is reported as 7.24% (inactive). For COc1ccc(Nc2ncc(C(=O)Nc3cc(C)ccc3OC)c3ccccc23)cc1, the “activation” value was -69.1% (inactive). In the case of CN(C(=O)c1ccccn1)c1nnc(-c2ccccn2)s1, the Potency is reported as 11.2 µM (active). For COc1cc2nc(SCC(=O)Nc3ccccc3F)n3nc(-c4ccccc4)nc3c2cc1OC, the “activation” value was 0% (inactive). In the case of N/C(=N\OC(=O)CC1CCCCC1)c1ccccc1, the “activation” value is reported as 18% (inactive). With CC(C)(C)c1ccc(Oc2ccc(N)cc2)cc1 the “activation” value was -82.1% (inactive). With CC(C)NC(=O)CSc1ccccc1C(=O)NCc1ccc2c(c1)OCO2 the “activation” value was -1.15% (inactive). For Fc1cccc(Cl)c1COc1ccc(-c2nnco2)cc1, the “activation” value was 36.9% (inactive). In the case of Cc1cccc2nc(CNc3ccc(F)cc3)cn12, the Potency is reported as 12.6 µM (active). For Cc1ccc(/C=N/NC(=O)CSc2nc3ccccc3o2)cc1, the Potency was 11.2 µM (active). With Cc1ccc(-c2nc(-c3ccncc3)no2)c(C)c1 the Potency was 5.01 µM (active). For CCCN(CCC)c1ccc(C(O)c2nnc(-c3ccccc3)o2)cc1 (stereo not given), the “activation” value was 24.9% (inactive). With O=CN1CCN(C(=O)c2ccc3c(c2)OCO3)CC1 the “activation” value was 5.32% (inactive). For O=C(COc1ccccc1C(=O)Nc1ccccc1)Nc1cccc(F)c1, the “activation” value was -25.4% (inactive). In the case of CC1CN(C(=O)c2cc(COc3c(F)cccc3F)on2)CCN1C (stereo not given), the “activation” value is reported as 53.8% (inactive). With O=C(O)c1cccnc1NC1CCCC1 the “activation” value was 0.755% (inactive). In the case of S=C(Nc1ccc(Br)cc1)NC1CCN(Cc2ccccc2)CC1, the “activation” value is reported as 5.12% (inactive). With COc1ccc(-c2nc3nc(C)cc(C)n3c2Nc2c(C)cccc2C)cc1 the “activation” value was -20.3% (inactive). With O=C(NCCc1ccccc1)C1CC1 the “activation” value was 32.3% (inactive). For O=S(=O)(c1cccc(C(F)(F)F)c1)N1CCN(c2nc(-c3cccs3)nc3ccccc23)CC1, the “activation” value was 14.8% (inactive). With COc1cc(OC)c(OC)cc1/C=C1\C=Cc2ccccc21 the “activation” value was -1.54% (inactive). For Cc1ccc(OCCCC(=O)Nc2ccc3c(c2)OCCO3)cc1, the “activation” value was 22.6% (inactive). For Cc1cccc(N2CCN(c3ccc(C(=O)O)cc3NC(=O)c3ccccc3F)CC2C)c1 (stereo not given), the “activation” value was 27% (inactive). With CCOC(=O)c1cccc(NS(=O)(=O)c2cc(-c3cnc(C)o3)ccc2OC)c1 the “activation” value was -14.7% (inactive). For CCOC(=O)CSc1nnc(CNC(=O)c2cccs2)n1-c1ccccc1, the “activation” value was -17.3% (inactive). In the case of COC(=O)c1ccccc1NC(=O)Cn1c(=O)cc(C)c2c(C)nn(-c3cccc(Cl)c3C)c21, the “activation” value is reported as 4.63% (inactive). For COc1ccc(C2=Nc3cc(C)ccc3OC2)cc1, the Potency was 11.2 µM (active). With Cc1cc(C)cc(NC(=O)Cn2c(=O)c3ccccc3n3nncc23)c1 the “activation” value was 7.25% (inactive). With COc1cc(-c2nnc(NC(=O)C3=COCCO3)o2)cc(OC)c1OC the “activation” value was -6.67% (inactive). With Cc1ccccc1NC(=O)Cn1c(=O)n(CC2CCC(C(=O)NCCc3ccccc3)CC2)c(=O)c2ccccc21 (stereo not given) the “activation” value was 0.607% (inactive). With COc1ccc(N=C(C)c2sc3ccccc3c2O)cc1 the Potency was 5.01 µM (active). For CN(C)c1ccc(C(CC(=O)O)C(=O)O)cc1 (stereo not given), the “activation” value was -8.28% (inactive). With CCc1nn(CC(=O)NCC(C)c2ccccc2)c(=O)c2cc3occc3n12 (stereo not given) the “activation” value was 10.8% (inactive). For Cc1cc(C(F)(F)F)nc(SCC(=O)Nc2nccs2)n1, the “activation” value was 0.479% (inactive). With O=C(Nc1ccccc1)c1ccc2c(c1)OCO2 the Potency was 10 µM (active). With COc1ccc(COC(=O)c2n[nH]c3ccccc23)cc1F the Potency was 14.1 µM (active). In the case of NS(=O)(=O)c1ccc(NC(=S)NNC(=O)c2cccs2)cc1, the “activation” value is reported as 0% (inactive). In the case of CCN(CC)S(=O)(=O)c1ccc2c(c1)nc(CN(C)C(=O)Nc1ccc(Cl)cc1)n2C, the “activation” value is reported as 2.05% (inactive). With COc1ccccc1C(=O)NCCn1cc(SCc2ccccc2Cl)c2ccccc21 the “activation” value was -56.6% (inactive). For O=C(COc1ccc(Cl)cc1)NCCC1=CCCCC1, the “activation” value was -1.76% (inactive). For COc1cc2[nH]c(O)c(C=O)c2cc1OC, the “activation” value was 1.23% (inactive). In the case of Cc1cccc(OCC(O)Cn2c(=N)n(CCN3CCOCC3)c3ccccc32)c1 (stereo not given), the “activation” value is reported as -26.8% (inactive). For COc1cc(OC)cc(-c2nc3nc(C)c(CCC(=O)Nc4ccccc4)c(C)n3n2)c1, the “activation” value was 6.37% (inactive).
